Shown are actives, neighbours in structure and some others; about 14% of the full set was active somewhere.
USP8 block = inhibitors of human USP8 deubiquitinase | P40818 | purified USP8, Ub-rhodamine cleavage fluorescence, 30 min | inhibition, % at 20 µM | actives 4.2% (n = 47,000) | AID 1645853
USP28 inh = human USP28 deubiquitinase inhibition. Q96RU2. purified USP28, Ub-rhodamine cleavage fluorescence, 30 min. AID 1645857. actives 3% (n = 47,000). inhibition, % at 25 µM
USP17 inh = blocks human USP17 ubiquitin-rhodamine cleavage; A8MUK1; purified USP17, Ub-rhodamine cleavage fluorescence, 3 h; inhibition, % at 50 µM; actives 6.5% (n = 47,000); AID 1645855
Target sequence (A8MUK1 whole entry, looked up): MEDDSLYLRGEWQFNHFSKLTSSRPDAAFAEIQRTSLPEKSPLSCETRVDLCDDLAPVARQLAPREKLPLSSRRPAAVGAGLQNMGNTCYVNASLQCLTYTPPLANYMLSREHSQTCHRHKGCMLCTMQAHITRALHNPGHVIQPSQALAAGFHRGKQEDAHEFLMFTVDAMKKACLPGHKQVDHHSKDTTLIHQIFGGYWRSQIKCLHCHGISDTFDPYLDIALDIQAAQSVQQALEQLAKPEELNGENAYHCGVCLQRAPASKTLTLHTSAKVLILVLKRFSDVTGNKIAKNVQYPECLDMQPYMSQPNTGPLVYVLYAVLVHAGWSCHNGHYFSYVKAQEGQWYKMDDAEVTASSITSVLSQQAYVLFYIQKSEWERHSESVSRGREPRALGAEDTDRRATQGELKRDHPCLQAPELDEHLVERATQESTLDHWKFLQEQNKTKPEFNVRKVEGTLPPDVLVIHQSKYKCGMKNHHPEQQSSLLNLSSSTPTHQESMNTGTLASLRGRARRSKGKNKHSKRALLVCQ
USP10 inh = human USP10 deubiquitinase inhibition. Q14694. inhibition, % at 20 µM. purified USP10, Ub-rhodamine fluorescence, 60 min. AID 1645856. actives 1.1% (n = 47,000)
USP30 inh = human USP30 deubiquitinase inhibition. purified USP30, Ub-rhodamine cleavage fluorescence. actives 5.3% (n = 47,000). Q70CQ3. inhibition, % at 25 µM
The depositor's hits bear a star; . = no result shown. No stated cut-off is given here; in the data, active means inhibition above about 30%; inactive means the rest.

SMILES	USP8 block	USP28 inh	USP17 inh	USP10 inh	USP30 inh
O=S(=O)(NCc1csc2ccc(Cl)cc12)c1cccc2cccnc12	38*	10	6	3	29
O=S1(=O)NC(=NCCc2ccc(Cl)cc2)c2ccccc21	15	9	35*	7	29
CCOC(=O)c1cnc2c(cnn2C)c1NCc1cccc(C(F)(F)F)c1	37*	11	15	14	41*
Cc1cccc(NC(=O)C(Sc2ccc(NC(=O)c3ccccc3C(=O)O)cc2)c2ccccc2)c1 (centres undefined)	-19	-15	-23	13	-38
CCCCCCCC/C=C\CCCCCCCC(=O)O	4	2	22	13	17
COc1ccc(CNC(=O)C2CCCN(S(=O)(=O)Cc3ccc(Cl)cc3)C2)cc1 (centres undefined)	25	27	14	6	47*
Cn1ncc2c(N3CCCC3)nc(C(=O)NCc3ccc(F)cc3)nc21	8	12	13	3	25
O=C(CCc1nnc2ccc(N3CCCC3)nn12)NCc1ccccn1	1	-2	-1	2	-2
O=C(CSc1nc2ccccc2[nH]1)Nc1ccc2c(c1)OCCO2	3	46*	0	24	-66
COc1cccc(-c2ccc3nc(C4CCN(C(=O)N(C)C)CC4)nn3c2)c1	-1	30*	5	-1	15
CC(C)c1ccc(S(=O)(=O)N2CCC(C(=O)N3CCc4sccc4C3)CC2)cc1	19	7	3	-9	12
Cc1ccc2nc3c(cc(C(=O)N4CCOCC4)n3Cc3ccccc3)c(=O)n2c1	-1	0	-33	-2	14
Cc1ccc(C(=O)/C=C/c2ccc3c(c2)OCCO3)c(OCc2ccccc2)c1	-74	-64	.	5	-179
O=C(CN1CCCCCC1)Nc1cc([N+](=O)[O-])ccc1Cl	-69	21	45*	4	28
Cc1ccc(Nc2c(-c3ccccc3O)nc3c[n+](CC(N)=O)ccn23)cc1	37*	-81	-64	0	-224
CC(C)n1cnc(S(=O)(=O)N2CCCC(C(=O)N3CCCCC3)C2)c1 (centres undefined)	-3	-14	-19	2	0
Cc1ccc2c(c1)c1ncn(Cc3nc(C)no3)c(=O)c1n2CC(=O)NCc1ccccc1	35*	58*	72*	30*	87*
COC1=CC(=O)c2c(O)c(C)c(CC(C)=O)c(O)c2C1=O	28	0	64*	-11	-98
Cc1noc(-c2cccn(Cc3cc(=O)n4ccccc4n3)c2=O)n1	10	2	0	-4	-1
Cn1c(=O)[nH]c(=O)c2c1nc(NCCCO)n2CC(=O)c1ccccc1	11	10	13	4	40*
O=C(Cc1ccccc1F)Nc1nc(-c2ccco2)c(-c2ccco2)s1	74*	43*	.	-12	-111
Cc1ccc(NC(=O)c2nnn(-c3ccccc3Br)c2C)cc1C	20	84*	11	5	10
COc1ccc(-c2cc3nc([C@H](C)NC(=O)Cc4ccccc4C)nn3cn2)cc1	94*	20	61*	36*	27
Cc1ccc(-n2nc(C)c3c2NC(=O)CC3C(=O)c2cc3ccccc3o2)cc1 (centres undefined)	24	4	8	33*	6
CCOc1ccccc1N(C(=O)CCCC(=O)Nc1ccccn1)C(C(=O)NC1CCCC1)c1ccc(F)cc1 (centres undefined)	-4	-7	-8	0	10
SMILES	USP8 block	USP28 inh	USP17 inh	USP10 inh	USP30 inh
Cc1ccccc1C(=O)N1CCC2(CC1)OCCN2S(=O)(=O)c1ccccc1	0	-7	0	-3	-13
COc1cc(C(=O)OCc2csc(-c3ccccc3)n2)cc(Cl)c1OC	-61	-6	-13	5	-20
CC(=O)Nc1ccc(C(=O)Nc2nc(C)c(C)s2)cc1	0	-5	-25	-3	-28
O=C(CCn1c(CO)nc2ccccc21)c1ccccc1	1	-6	-7	-1	-3
COc1ccc(CN2C[C@@H]3C[C@]3(c3ccccc3)C(=O)c3ncccc32)cc1	84*	-7	60*	1	-108
Cn1c(SCc2ccc(C(C)(C)C)cc2)nc(-c2ccccc2)c1-c1ccccc1	8	12	19	11	34*
COCCn1c(C)cc(C(=O)CSc2ccc(Cl)cc2)c1C	16	30*	20	-1	-13
O=C(COc1ccc2ccccc2c1)Nc1cccc2ccccc12	36*	19	65*	13	46*
COc1ccc(OC)c(C(=O)COC(=O)c2ccc3ccccc3n2)c1	19	12	27	2	0
Cc1ccc(S(=O)(=O)Nc2c(O)c3ccccc3oc2=O)cc1C	19	0	3	1	18
Cc1ccc(N2CC(C)Cn3c2nc2c3c(=O)n(Cc3ccc(F)cc3)c(=O)n2C)cc1 (centres undefined)	-37	1	-9	0	-22
N#Cc1cccc(N2CCCC3(CN(Cc4ccncc4)CCO3)C2)n1 (centres undefined)	3	-8	-15	-2	0
Cc1nc(N2CCCC2)ncc1C(=O)Nc1ccc(F)c(F)c1	5	11	0	4	53*
Cc1ccc(-c2cc(C(=O)Nc3cc(C)ccc3C)[nH]n2)c(O)c1	-12	-5	34*	-2	-40
COc1cc2c(cc1OC)CN(CC(=O)Nc1cc([N+](=O)[O-])ccc1Cl)CC2	-120	-11	-18	-2	-19
COc1ccc(C(=O)Nc2ccc(C)c(S(=O)(=O)N3CCCCCC3)c2)cc1	-1	1	-6	3	-9
Cc1ccc(CSc2nnc(C3CCNCC3)o2)cc1	-135	32*	-6	2	19
CC(C)Cn1c(=O)c(N2CCN(C(=O)C(C)(C)C)CC2)nc2ccncc21	-3	-5	-6	-1	0
COc1ccc(-c2nc(CNS(=O)(=O)c3ccc(OC)c(C)c3)cs2)cc1	3	6	38*	6	24
COCCCn1cnc2c([nH]c3ccc(Br)cc32)c1=O	-4	.	65*	2	.
CSc1ccccc1C(=O)Nc1nc(-c2ccncc2)cs1	-1	4	55*	7	34*
Cc1cc(NC(=O)c2nnn(-c3ccccc3Cl)c2C)no1	6	86*	2	-1	14
COc1ccc(S(=O)(=O)N2CCC3(CC2)OC(=O)Nc2ccccc23)cc1	39*	7	64*	5	19

Screening data as filed in PubChem BioAssay.
